For 99 compounds, AC50 and activity, negative = inhibition results are on record in PubChem BioAssay AID1851 (National Center for Advancing Translational Sciences (NCATS), 2009).

The whole screen tested about 16,000 compounds, of which about 5,100 (32%) were called active. Not shown: some 25% with an inconclusive outcome. The list shows a part of the results. Unmarked numbers belong to inactive results. Calls come from the whole dose curve; as a rule, active = well fitted curve in the direction sought with a large enough effect; inconclusive = small, poorly fitted or top-dose-only effect, or effect the other way; inactive = no such curve, though single readings can be large or run the other way.
% is set by controls: 0 for no effect and ±100 for the full control effect.

The target of the experiment is Cytochrome P450 3A4 (Homo sapiens) (UniProt P08684). The experiment in a line: Cytochrome panel assay with activity outcomes. Conditions: recombinant CYP, pro-luciferin dealkylation, luminescence, p450-cyp3a4; series mostly up to 57.1 µM.
Chain of Cytochrome P450 3A4 (Homo sapiens) (P08684 whole entry, looked up): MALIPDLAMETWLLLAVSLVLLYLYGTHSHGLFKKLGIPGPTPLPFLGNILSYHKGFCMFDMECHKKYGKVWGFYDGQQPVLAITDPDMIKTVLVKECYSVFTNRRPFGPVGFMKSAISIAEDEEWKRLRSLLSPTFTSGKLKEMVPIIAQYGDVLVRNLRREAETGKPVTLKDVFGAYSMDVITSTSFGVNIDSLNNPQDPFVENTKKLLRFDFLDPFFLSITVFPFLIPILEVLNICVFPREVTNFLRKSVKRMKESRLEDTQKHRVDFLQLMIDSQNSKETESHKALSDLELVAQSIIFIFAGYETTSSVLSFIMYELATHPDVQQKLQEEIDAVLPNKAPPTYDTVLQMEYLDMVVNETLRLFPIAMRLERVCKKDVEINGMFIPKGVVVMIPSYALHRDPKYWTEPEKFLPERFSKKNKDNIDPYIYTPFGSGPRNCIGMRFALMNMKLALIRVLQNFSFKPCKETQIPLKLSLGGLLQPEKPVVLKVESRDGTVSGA
For `COc1ccc([N+](=O)[O-])cc1N(CC(O)CN(CC(C)C)CC(C)C)S(=O)(=O)c1ccccc1` (centres undefined), the AC50 (usually the concentration at which the activity in the assay is half-maximal) was 1.12 µM (active).

For the compound `O=C1CC[C@H](N2C(=O)c3ccccc3C2=O)C(=O)N1`, the AC50 result is “inactive”.

Consider `CCCN1CCN(CCCNC(=O)Cn2nc(-c3ccc(C)cc3)ccc2=O)CC1`, for which the AC50 entry was “inactive”.

On to `CN1CCC2(CC1)CCN(C(=O)c1cc(C(F)(F)F)cc(C(F)(F)F)c1)CC2`, for which the AC50 result was “inactive”.

Consider `CN(C)Cc1ccccc1-c1cncnc1NCc1cccnc1`, for which the AC50 is 1.58 µM (active).

Consider `COc1cc(C(=O)NCC(c2cccnc2)N2CCN(C)CC2)cc(OC)c1OC` (centres undefined), for which the AC50 entry is “inactive”.

Take `CC(C)CCN1CC(C(=O)N2CCN(c3ccc(F)cc3)CC2)CC1=O` (centres undefined): the AC50 result is “inactive”.

On to `COc1cccc(-c2nccc(NCc3ccccc3)n2)c1`, for which the AC50 was 3.98 µM (active).

For the compound `Cc1ccc(N2CCN(CCC(=O)O)CC2)cc1`, the activity, negative = inhibition was -4.63% [at 11.4 µM].

Turning to `Cc1nonc1NC(=O)OCCN1CCOC1=O`, the AC50 result was “inactive”.

For the compound `Cc1cccc(OCCCC(=O)Nc2ccccc2C(F)(F)F)c1`, the concentration at half-maximal activity (AC50) is 14.1 µM (active).

Regarding `O=C(c1cc(C(F)(F)F)cc(C(F)(F)F)c1)N1CCC2(CCN(Cc3ccccc3)CC2)CC1`, the AC50 result was “inactive”.

For `CCOC(=O)c1cc(NC(=O)c2ccc(OC)cc2)c(=O)oc1-c1ccccc1`, the AC50 result is “inactive”.

Consider `CC(CO)(CO)Nc1ncnc2ccccc12`, for which the activity, negative = inhibition is 4.84% [at 11.4 µM].

On to `O=c1cc(CSc2nnc(-c3cccnc3)n2-c2ccccc2F)nc2sccn12`, for which the half-maximal activity concentration (AC50) was 2.82 µM (active).

For the compound `COc1ccc(-n2c(C)n[nH]c2=O)cc1`, the AC50 entry is “inactive”.

For the compound `CN(Cc1cc(Cl)cc(Cl)c1O)Cc1c(O)ccc2ccccc12`, the activity, negative = inhibition is -29.5% [at 11.4 µM].

For the compound `CCCCCCCCCCCCCCCC(=O)C(F)(F)F`, the AC50 entry was “inactive”.

Regarding `N#Cc1nc(-c2cccs2)oc1NCc1ccccc1`, the AC50 is 12.6 µM (active).

As for `Cc1cc([N+](=O)[O-])ccc1-c1ccc(C2Nc3ccccc3C(=O)N2O)o1` (centres undefined), the AC50 was 7.08 µM (active).

`COCCn1c(=O)c(CCc2ccccc2)nc2cnc(Oc3ccc(OC)cc3)nc21`: the half-maximal activity concentration (AC50) was 3.16 µM (active).

Take `CC(=O)Nc1ccc2c(c1)OCCOCCOc1cc(NC(C)=O)ccc1OCCOCCOCCO2`: the AC50 result is “inactive”.

Regarding `Cc1cccc(NC(=S)NNC(=O)c2csc3c2CCCC3)c1`, the activity, negative = inhibition was -15.2% [at 2.29 µM].

As to `CCn1c(SCc2ccc(Cl)cc2Cl)nc2nc3c(cc2c1=O)CCCC3`, the concentration at half-maximal activity (AC50) was 8.91 µM (active).

With `c1ccc2c(CN3CCN(Cc4c[nH]c5ccccc45)CC3)c[nH]c2c1`, the activity, negative = inhibition is -20.1% [at 11.4 µM].

Turning to `COc1ccc(C(=O)N2CCC[C@@]3(CCN(C(=O)Nc4cccc(C#N)c4)C3)C2)cc1`, the concentration at half-maximal activity (AC50) is 7.94 µM (active).

As to `O=C(Nc1ccccc1)N1CCC2(CC1)CCN(C(=O)c1cnccn1)CC2`, the AC50 result is “inactive”.

As to `O=C(CSCc1c(Cl)cccc1Cl)NCc1cccnc1`, the AC50 is 3.16 µM (active).

On to `c1ccc(-c2ccc(C3=Nn4c(Cn5nnc6ccccc65)nnc4SC3)cc2)cc1`, for which the activity, negative = inhibition was -11.6% [at 2.29 µM].

Consider `CC(O)CN(CCC(N)=O)CCC(N)=O` (centres undefined), for which the AC50 result was “inactive”.

Take `CCc1ccc(/C=C\C(=O)N2CCc3ccccc3C2)cc1`: the AC50 entry is “inactive”.

`COC(=O)c1sccc1NC(=O)CSc1ccc(Cl)cc1`: the activity, negative = inhibition is -2.63% [at 2.29 µM].

With `CCCNC(=O)CSc1nc(-c2cccs2)cc(C(F)(F)F)n1`, the half-maximal activity concentration (AC50) is 7.08 µM (active).

As to `COc1ccc(Oc2ncc3ncc(=O)n(CCc4ccccc4)c3n2)cc1`, the AC50 is 1.26 µM (active).

Consider `OC[C@H]1NC[C@@H](O)[C@@H](O)[C@H]1O`, for which the AC50 result was “inactive”.

`CCOC(=O)c1c(C(C)(C)C)oc2ccc(O)cc12`: the AC50 entry was “inactive”.

In the case of `CN1CCC(=C2c3ccccc3C=Cc3ccccc32)CC1`, the AC50 result was “inactive”.

On to `CCC(C)NC(=O)Cn1cnc2sc(C)cc2c1=O` (centres undefined), for which the AC50 entry was “inactive”.

Regarding `O=C(O)c1cc2cc(OCc3ccccc3)ccc2[nH]1`, the AC50 result was “inactive”.

Take `COCCn1c(=O)c(-c2cc(F)cc(F)c2)nc2cnc(Oc3ccc(OC)cc3)nc21`: the AC50 was 3.16 µM (active).

Regarding `CSC(N)=NCCC[C@@H](N)C(=O)O`, the AC50 result is “inactive”.

Regarding `O=c1ccc(Oc2nc(N3CCOCC3)nc(N3CCOCC3)n2)n[nH]1`, the AC50 entry was “inactive”.

On to `Cc1ncc(CSC(=N)N)n1Cc1ccccc1`, for which the activity, negative = inhibition was 6.78% [at 11.4 µM].

For the compound `O=C(Cc1csc(Nc2nc(=S)[nH]c3ccccc23)n1)NCc1cccc(Cl)c1`, the AC50 is 1.78 µM (active).

Consider `c1cnc(Nc2nc(-c3ccc4ccccc4c3)cs2)nc1`, for which the AC50 result is “inactive”.

Take `O=C(O)c1cscc1Cc1cccs1`: the activity, negative = inhibition was 17.7% [at 11.4 µM].

With `Cc1ccc(S(=O)(=O)NC(CC(C)C)C(=O)Oc2ccc3c4c(c(=O)oc3c2)CCC4)cc1` (centres undefined), the half-maximal activity concentration (AC50) was 14.1 µM (active).

In the case of `COc1ccc(-n2cnnc2)cc1`, the AC50 entry is “inactive”.

With `Nc1nc(N)nc(CC(=O)O)n1`, the activity, negative = inhibition is -10.1% [at 11.4 µM].

As to `O=C(CN(Cc1ccco1)C(=O)c1ccccc1)Nc1ccc(Cl)c(Cl)c1`, the concentration at half-maximal activity (AC50) was 17.8 µM (active).

As to `CCCn1c(N)c(C(=O)CSc2nc(C)cs2)c(=O)n(C)c1=O`, the concentration at half-maximal activity (AC50) was 6.31 µM (active).

As to `CCCCOc1ccc(C(=O)NCc2ccco2)cc1`, the AC50 entry was “inactive”.

Take `O=C(CCN1CCOCC1)Nc1ccc(F)cc1F`: the activity, negative = inhibition is -14.9% [at 11.4 µM].

For `COc1ccc(C(=O)Nc2nc3c(s2)Cc2cc(OC)ccc2-3)cc1`, the half-maximal activity concentration (AC50) was 11.2 µM (active).

With `O=C(Nc1cccc2ccccc12)c1ccccc1`, the half-maximal activity concentration (AC50) is 3.16 µM (active).

For the compound `O=C(O)CCC(=O)N1CCC[C@H]1C(=O)O`, the AC50 result was “inactive”.

Regarding `CC(C)=CC(=O)OCC(=O)Nc1ncc(Cl)c(C)c1Cl`, the AC50 entry is “inactive”.

Consider `CC(C)OC(=O)C(CC(=O)O)N1CCOCC1` (centres undefined), for which the AC50 entry is “inactive”.

As to `COc1ccc(CNc2ncncc2-c2cccc(NS(C)(=O)=O)c2)c(OC)c1`, the AC50 was 0.251 µM (active).

`Cc1noc(C)c1-c1cncnc1Nc1ccccc1`: the AC50 is 3.16 µM (active).

Regarding `C[C@@H](C(=O)NCc1ccccn1)[C@@H]1C[C@@]1(C)[C@@H](NC(=O)OCc1ccccc1)c1ccccc1`, the AC50 is 10 µM (active).

`O=C(Nc1cccc(Cl)c1)N1CCN2C(=O)c3ccccc3C12c1ccccc1` (centres undefined): the activity, negative = inhibition is -22.9% [at 2.29 µM].

In the case of `c1ccc(C[C@@H](Nc2cccnc2)c2ccccc2)cc1`, the AC50 was 3.16 µM (active).

For the compound `c1ccc2c(c1)-c1nc3ccccc3cc1[C@H]2N1CCOCC1`, the half-maximal activity concentration (AC50) was 2.51 µM (active).

As for `CN1C[C@H](c2ccccc2)C(O)([C@]2(c3ccccc3)CN(C)C[C@@H](c3ccccc3)C2=O)[C@H](c2ccccc2)C1` (some centres undefined), the activity, negative = inhibition is -0.704% [at 11.4 µM].

For the compound `Cc1nc2cnc(N(C)C)nc2n(-c2ccccc2)c1=O`, the AC50 result is “inactive”.

Consider `Cc1c(C=NCCOCc2ccccc2)cnn1C`, for which the AC50 result was “inactive”.

Consider `O=C(Nn1cnc2ccccc2c1=O)c1ccc(F)cc1Cl`, for which the AC50 result was “inactive”.

For the compound `COc1ccc(C(=O)Nc2ccc(Cl)cc2C(=O)NCCN2CCOCC2)cc1`, the AC50 is 14.1 µM (active).

On to `COc1ccc(C(=O)CN2CCN(c3ccc(F)cc3)CC2)cc1OC`, for which the AC50 is 28.2 µM (active).

Take `O=C(c1cnccn1)N1CCC2(CCCN(c3ncccn3)C2)CC1`: the AC50 entry was “inactive”.

As to `CCCC1c2c(ccc3ccccc23)Oc2ccc3ccccc3c21`, the activity, negative = inhibition was -11.1% [at 11.4 µM].

Turning to `FC(F)(F)c1ccccc1-c1ccc2ncnc(NCc3cccnc3)c2c1`, the concentration at half-maximal activity (AC50) is 1.58 µM (active).

Regarding `COc1cccc(-c2nc(NC3CC3)c3ccccc3n2)c1`, the half-maximal activity concentration (AC50) was 1.26 µM (active).

For the compound `COc1cccc(-c2cc(NCc3ccc(OC)cc3OC)ncn2)c1`, the AC50 was 2.51 µM (active).

On to `O=C1O/C(=C\Br)CC[C@@H]1c1cccc2ccccc12`, for which the half-maximal activity concentration (AC50) was 3.98 µM (active).

`CN(C)[C@@H]1C(=O)C(C(N)=O)=C(O)[C@]2(O)C(=O)C3=C(O)c4c(O)ccc(Cl)c4[C@H](O)[C@H]3C[C@@H]12`: the AC50 result is “inactive”.

`Cn1c(=O)n(C)c2cc(/C=N/n3cnnc3)ccc21`: the activity, negative = inhibition was 2.58% [at 2.29 µM].

As for `O=[N+]([O-])c1cc(/C=N/N2CCN(C3c4ccccc4-c4ccccc43)CC2)ccc1Cl`, the AC50 result is “inactive”.

For the compound `CCNC(=S)NNC(=O)c1cc(CC(C)C)nc2ccccc12`, the activity, negative = inhibition was -3.62% [at 2.29 µM].

As for `O=C(COC(=O)c1cccnc1Nc1cccc(C(F)(F)F)c1)NCc1ccc2c(c1)OCO2`, the AC50 is 0.501 µM (active).

With `COc1ccc(Cc2nnc(NC(=O)CSc3ccc(C)cc3)s2)cc1OC`, the AC50 was 8.91 µM (active).

As to `COC(=O)[C@@]1(Cc2ccccc2)[C@@H]2C(=CC(=O)[C@H]2CC(=O)C(=O)N(C)C)CN1C(=O)c1ccccc1`, the concentration at half-maximal activity (AC50) was 7.94 µM (active).

Regarding `Cc1ccc(S(=O)(=O)CCCS(=O)(=O)c2ccc(C)cc2)cc1`, the AC50 is 12.6 µM (active).

`CCOC(=O)C1CCCN(C(=O)CSCc2ccccc2)C1` (centres undefined): the AC50 is 25.1 µM (active).

Turning to `CCCC[C@@H]1C[C@H]1C(NC(=O)c1ccccc1)c1ccccc1` (some centres undefined), the AC50 was 12.6 µM (active).

As to `NCCCCCCNS(=O)(=O)c1cccc2ccccc12`, the concentration at half-maximal activity (AC50) is 6.31 µM (active).

For the compound `Cc1cccc(CNc2cc(-c3ccc(N(C)C)cc3)ncn2)c1`, the AC50 was 6.31 µM (active).

Regarding `Cc1c(Nc2cc(N3CCCC(C)C3)c3nonc3c2[N+](=O)[O-])c(=O)n(-c2ccccc2)n1C` (centres undefined), the AC50 result is “inactive”.

On to `c1cncc(-c2cncnc2-n2ccnc2)c1`, for which the AC50 was 7.94 µM (active).

With `Oc1c(Cl)cc(CN(Cc2cc(Cl)c(O)c(Cl)c2)C2CCCCC2)cc1Cl`, the activity, negative = inhibition was -4.66% [at 11.4 µM].

On to `COC(=O)N1CCC2(CCN(C(=O)Nc3ccccc3)CC2)CC1`, for which the AC50 entry is “inactive”.

On to `CSc1nnnc2ccccc12`, for which the activity, negative = inhibition is -8.64% [at 11.4 µM].

Consider `COCCn1c(=O)c(CCc2ccccc2)nc2cnc(Oc3cccc(Cl)c3)nc21`, for which the half-maximal activity concentration (AC50) was 0.794 µM (active).

For `CN(C(=O)COc1cccc(Br)c1)C1CCS(=O)(=O)C1` (centres undefined), the AC50 result was “inactive”.

`CC(=O)N=c1sc(S(N)(=O)=O)nn1C`: the AC50 result was “inactive”.

As to `O[C@]1(c2ccccc2)c2ccccc2NC2=NCCN21`, the activity, negative = inhibition was 3.31% [at 11.4 µM].

As for `O=C(O)/C=C\C(=O)Nc1ccc2c(c1)C(=O)c1cc(F)ccc1-2`, the AC50 was 3.16 µM (active).

Regarding `N#C/C(=C\c1ccc(O)c(O)c1)C(=O)NCCc1ccccc1`, the half-maximal activity concentration (AC50) was 3.98 µM (active).
